Screens (PubChem BioAssay)
Only some compounds are listed: those with a hit (about 11% of all), similar ones and a draw of the others.
FLuc inh = blocks purified firefly luciferase enzyme activity; Potency, µM (doses to about 115 µM), hits mostly inhibitors; purified P. pyralis luciferase, luminescence, biochemical; actives 2.5% (n = 76,000); AID 1347043; further: nearly all actives have a fitted effect of over 65% in size
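Luminescence read by CCD imager after adding enzyme (10nM final) to wells holding compound, titrated in qHTS. Substrates 10uM each D-luciferin and ATP; buffer 50mM Tris acetate pH 7.5, 10mM Mg acetate, Tween-20, BSA.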
NIH3T3 tox = cytotoxic compounds in NIH 3T3 cells | NIH 3T3 viability, CellTiter-Glo ATP luminescence, 48-72 h | Potency, µM (highest dose often 96.7 µM), inactives show at the top dose activity change, negative = cytotoxicity, most hits filed as inhibitors | actives 4.3% (n = 94,000); further: nearly all actives have a fitted effect of over 55% in size
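Luminescent ATP readout (CellTiter-Glo, 10 min RT) after 48 or 72 hr compound exposure of NIH 3T3 cells seeded at 400 cells/well in 1536-well format; quantitative HTS.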
HEK293 tox = kills HEK 293 cells; AID 1345083; actives 6.6% (n = 94,000); Potency, µM (series often up to 115 µM), for inactives: top-dose activity change, negative = cytotoxicity, most hits filed as inhibitors; HEK 293 viability, ATP luminescence (CellTiter-Glo), 48-72 h; further: nearly all actives have a fitted effect of over 60% in size
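HEK 293 seeded at 250 cells/well receive compound via pintool. After 48 or 72 hr at 37 degree Celsius, 5% CO2 and 95% humidity, CellTiter-Glo is dispensed and luminescence read following 10 min at room temperature.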
hNpr1 antagonist = antagonists of human natriuretic peptide receptor Npr1; HEK293 hNpr1 GloSensor cGMP, ANP-stimulated luminescence; Potency, µM (titrated, usually from 46.3 µM), inactives show top-dose activity change, negative = inhibition, hits mostly inhibitors; actives 1.6% (n = 76,000); AID 1347048; calls by dose curve; further: nearly all actives have a fitted effect of over 60% in size
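HEK293 cells stably expressing human Npr1 and cGMP GloSensor pGS-40F, loaded 2 h with 2% GloSensor reagent, given compound 30 min at room temperature. Luminescence read before and 20 min after 0.1 nM hNppA.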
* = called active by the depositor; i = inactive; ? = inconclusive; . = no result shown; [ ] = another dose, or the depositor's remark. Unless noted, the call rests on the fitted dose curve; in most records, active means well fitted curve in the direction sought with a large enough effect; inconclusive means small, poorly fitted or top-dose-only effect, or another doubt; inactive means no such curve, though single readings can be large; an effect the other way counts as inactive or inconclusive. On the % scale 0 is the no-effect control and ±100 the full control effect; potency means the concentration at half of the fitted maximal effect.

SMILES | FLuc inh | NIH3T3 tox | HEK293 tox | hNpr1 antagonist
O=C1CC2(CCN([S+](=O)([O-])c3cccc(C(F)(F)F)c3)CC2)Oc2ccccc21 | i | ? | ? | 0%
O=C(c1cccc(Cl)c1)N1CCC2(CC1)Cc1ccccc1NC2=O | i | ? | ? | 22%
Cc1cn2nc(C(=O)Nc3ccc4c(c3)OCO4)cc2c(N2CCCC2)n1 | ? | 0% | -2% | -17%
CCCNC(=O)[C@@H]1Cc2cn(Cc3nccn3C)c3cccc(c23)[C@H](CC(C)C)N1 | i | 100µM* | 45µM* | -2%[70.6 µM]
COc1ccc(NC(=O)NC[C@H]2O[C@H](Cc3cc(-c4cccc(O)c4)on3)CC[C@@H]2O)cc1 | ? | -17% | -16% | 11µM*
O=C(Nc1ccc2ncnc(N3CCCCC3)c2c1)c1ccsc1 | i | 25µM* | 40µM* | -20%
O=C(NC1CCN(c2cc(-c3ccc(Cl)cc3)[nH]n2)CC1)c1cccc(F)c1 | i | -3% | ? | 2%
CC1(C(=O)NCc2cnccn2)CCc2cnc(NCc3ccccc3)nc21 (centres undefined) | i | 50µM* | -4%[172 µM] | 1%[70.6 µM]
Cc1cc(N2CCN(Cc3nc(-c4cccc(Cl)c4)no3)CC2)cc(C)n1 | i | 22µM* | 40µM* | -12%
COC1CCN(c2cc(-c3ccsc3)nc3c(C)noc23)CC1 | i | ? | 79µM* | -2%[70.6 µM]
CC1=C[C@@H](CNCc2ccc(F)cc2)[C@H](C(C)C)C[C@H]1Cc1nnc(C)o1 | i | ? | ? | -13%[70.6 µM]
COc1ccc(NC(=O)O[C@@H]2CO[C@H]3[C@@H]2OC[C@@H]3NS(=O)(=O)c2ccc3ccccc3c2)cc1 | ? | ? | ? | -4%
CCn1cc(S(=O)(=O)N2CCC(c3noc(-c4ccncc4)n3)C2)cn1 (centres undefined) | i | -25% | -10% | -8%
c1cnn(-c2ccc(-c3n[nH]c(C4CCOCC4)n3)cc2)c1 | ? | i | 1% | 11%
COc1ccccc1C(=O)NC[C@@H]1C=C(C)[C@H](Cc2nc3ccncc3[nH]2)C[C@H]1C(C)C | i | ? | 35µM* | -19%[70.6 µM]
CN(C)CCNC(=O)c1nc2nc(-c3ccccc3)c(-c3ccc(Cl)cc3)cc2n1C | i | 25µM* | 40µM* | -4%[70.6 µM]
Cc1ccc(NC(=O)CN2C(=O)NC3(CCS(=O)(=O)CC3)C2=O)cc1C | i | i | 17% | 2%
CC(C)c1ccc(CN2CCC3(CC2)OC(=O)N(Cc2ncccn2)C3(C)c2ccccc2)cc1 (centres undefined) | i | ? | 40µM* | 0%
O=C(Cc1c[nH]c2ncc(-c3cccnc3)cc12)N1CCN(c2ccccn2)CC1 | i | ? | ? | -8%[70.6 µM]
CC1=C[C@@H](CN2CCC(O)CC2)[C@H](C(C)C)C[C@H]1Cc1nnc(-c2ccncc2)o1 | i | ? | ? | 3%[70.6 µM]
Cc1ccc(SC2CCN(C(=O)c3cn(CCc4ccccc4)nn3)CC2)cc1 | i | ? | 89µM* | -2%
Cc1ccc(NC(=O)Nc2ccc(C)n(CC(=O)Nc3ccc(C)cc3C)c2=O)cc1 | ? | 2% | -5% | -3%
CC(=O)N1CCN(C(=O)c2nc3cccnc3n(CC(C)C)c2=O)CC1 | . | -5% | 1% | .
C[C@]1(CO)C2CC[C@@H](O)[C@@H](CC(=O)N3CCCC3)[C@]2(C)CC[C@H]1OC(=O)Nc1ccccc1 (some centres undefined) | i | -18% | 1% | 4%
CCCN1CCC2(CCN(C(=O)c3ccccc3C)CC2)Oc2ccccc21 | i | ? | ? | 26%
SMILES | FLuc inh | NIH3T3 tox | HEK293 tox | hNpr1 antagonist
COCC(=O)NC[C@H]1Cn2c(-c3ccc(Cl)cc3)cnc2CO1 | i | ? | -24%[172 µM] | 1%[70.6 µM]
COc1ccc(CN2CCC(CO)(CN3CCCC3)CC2)cc1OC | i | ? | -23% | 5%
CC(=O)c1ccc(-c2nc(C3CCOC3)no2)s1 (centres undefined) | ? | -16% | -7% | 1%
CC(C)(C)c1ccnc(N[C@H]2CO[C@H]3[C@@H]2OC[C@@H]3NC(=O)NCc2ccccc2)n1 | i | ? | 89µM* | -23%[70.6 µM]
O=C(c1ccccc1Cl)N1CCCC1C(=O)N1CCCC1c1nc2ccncc2[nH]1 (centres undefined) | . | -6% | -2% | .
CN(CCCN1c2ccccc2CCc2ccccc21)C(=O)[C@H]1CCC[C@@H](O)C1 | i | ? | 35µM* | -16%
O=C(c1cccc(Cl)c1)N1CCN(Cc2ccccc2-c2ccccc2F)CC1 | . | 45µM* | ? | .
CCCN1CCC2(CCN(C(=O)c3ccc(OC)cc3)CC2)Oc2ccccc21 | i | ? | 45µM* | 0%
O=C(NC1CCCc2c1[nH]c1c(Cl)cccc21)c1n[nH]c2c1CCC2 (centres undefined) | i | 28µM* | ? | -18%
